Results taken from ChEMBL document CHEMBL3988442, “University of Dundee, Small-Polar-MMV Screening Library” (2021).
For some assays here: Potency and affinity values are given separately.

Assays:
Design in all cases: scale not given: direction of the effect not stated beside the values
[1] = molecular target: Protein translocase subunit SecA (Escherichia coli (strain K12)) (UniProt P10408); assay: Assay to Identify E. coli SecA ATPase Inhibitors; format: functional; conditions: 30 µM
[2] = molecular target: T1, Ubiquitin-activating enzyme e1, putative (Leishmania donovani (strain BPK282A1)) (UniProt E9BSI1); assay: Leishmania donovani Ubiquitin Activating Enzyme (LdE1); format: functional; conditions: 30 µM
T1 sequence (whole entry): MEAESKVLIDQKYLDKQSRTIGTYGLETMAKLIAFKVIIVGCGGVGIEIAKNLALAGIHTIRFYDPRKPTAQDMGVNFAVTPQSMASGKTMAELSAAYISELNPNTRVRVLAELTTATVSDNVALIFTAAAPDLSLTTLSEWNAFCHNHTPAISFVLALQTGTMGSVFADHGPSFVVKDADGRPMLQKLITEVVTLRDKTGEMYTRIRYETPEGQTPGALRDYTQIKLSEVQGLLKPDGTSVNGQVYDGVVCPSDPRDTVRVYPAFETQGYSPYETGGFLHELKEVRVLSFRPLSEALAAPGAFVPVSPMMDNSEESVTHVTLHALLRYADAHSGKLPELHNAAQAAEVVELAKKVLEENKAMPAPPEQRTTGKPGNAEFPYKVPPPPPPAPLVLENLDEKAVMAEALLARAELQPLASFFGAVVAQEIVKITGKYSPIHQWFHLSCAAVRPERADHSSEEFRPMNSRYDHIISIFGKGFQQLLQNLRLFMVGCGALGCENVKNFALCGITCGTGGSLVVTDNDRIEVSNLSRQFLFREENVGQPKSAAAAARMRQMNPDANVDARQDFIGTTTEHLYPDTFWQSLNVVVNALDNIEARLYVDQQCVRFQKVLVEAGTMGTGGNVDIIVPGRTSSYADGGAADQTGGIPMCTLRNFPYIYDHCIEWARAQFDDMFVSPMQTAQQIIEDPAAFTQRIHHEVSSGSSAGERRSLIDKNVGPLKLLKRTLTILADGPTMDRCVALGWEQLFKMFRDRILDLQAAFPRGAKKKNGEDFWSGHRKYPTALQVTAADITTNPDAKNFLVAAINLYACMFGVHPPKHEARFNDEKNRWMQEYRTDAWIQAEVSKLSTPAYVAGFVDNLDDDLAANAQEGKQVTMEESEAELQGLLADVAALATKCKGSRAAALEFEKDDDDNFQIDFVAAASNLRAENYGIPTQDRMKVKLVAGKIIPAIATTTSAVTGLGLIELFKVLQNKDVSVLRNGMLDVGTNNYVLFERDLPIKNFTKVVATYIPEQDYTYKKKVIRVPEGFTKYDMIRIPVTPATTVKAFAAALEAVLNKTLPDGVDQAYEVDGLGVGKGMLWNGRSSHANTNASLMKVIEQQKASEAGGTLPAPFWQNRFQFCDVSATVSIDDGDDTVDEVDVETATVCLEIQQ

[3] = molecular target: AMP-activated protein kinase, AMPK (Homo sapiens) (UniProt P54646+O43741+P54619+Q9UGJ0+Q9Y478+Q13131+Q9UGI9); assay: AMP-dependent Kinase enzyme assay. An in vitro enzyme assay that detects ADP turnover that is directly proportional to AMPK activity. This uses naive AMPK that is activated during the assay with MK-8722; format: functional; conditions: 30 µM
[4] = molecular target: Sialic acid-binding Ig-like lectin 9 (Homo sapiens) (UniProt Q9Y336); assay: Hs-Siglec9 ALPHAscreen SOP 20170721; conditions: 10 µM
Trypanosoma cruzi = assay: Trypanosoma cruzi phosphomannomutase and mannose-1-phosphate guanylyltransferase assay; format: functional; conditions: 10 µM
[5] = molecular target: T2, Arginase-2, mitochondrial (Homo sapiens) (UniProt P78540); assay: in vitro enzyme assay to detect the production of urea directly proportional to the activity of Arginase II; format: functional; conditions: 33.3 µM; also: in the data most compounds retested in dose-response had high values
T2 sequence (whole entry): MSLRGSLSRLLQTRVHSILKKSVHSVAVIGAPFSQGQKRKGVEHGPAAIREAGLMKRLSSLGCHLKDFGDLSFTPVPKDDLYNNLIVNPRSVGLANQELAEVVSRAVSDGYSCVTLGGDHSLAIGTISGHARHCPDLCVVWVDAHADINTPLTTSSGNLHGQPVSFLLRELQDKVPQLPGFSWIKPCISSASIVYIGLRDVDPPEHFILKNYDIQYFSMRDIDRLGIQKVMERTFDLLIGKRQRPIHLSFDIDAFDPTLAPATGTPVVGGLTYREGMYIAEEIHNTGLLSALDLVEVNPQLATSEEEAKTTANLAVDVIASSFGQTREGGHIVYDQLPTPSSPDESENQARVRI

[6] = molecular target: T3, Proteasome subunit beta (Trypanosoma cruzi) (UniProt O96673); assay: Trypanosoma cruzi proteasome chymotrypsin-like activity (TcProtChymo) assay.; also: in the data most compounds retested in dose-response had high values; format: functional; conditions: 9.37 µM
T3 sequence (whole entry): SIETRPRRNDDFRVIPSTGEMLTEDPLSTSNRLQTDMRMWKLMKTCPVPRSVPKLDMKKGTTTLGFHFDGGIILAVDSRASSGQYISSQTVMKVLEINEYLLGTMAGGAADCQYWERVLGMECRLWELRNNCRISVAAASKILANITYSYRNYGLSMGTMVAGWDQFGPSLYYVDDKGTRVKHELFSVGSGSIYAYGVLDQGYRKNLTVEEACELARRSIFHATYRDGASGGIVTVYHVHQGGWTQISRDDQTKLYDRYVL

Homo sapiens = species on record: Homo sapiens; assay: To identify inhibition of the IFN signalling (Jak-Stat) pathway via expression of an eGFP reporter gene under the control of an IFN-stimulated response element (ISRE) containing MxA promoter.; format: functional; conditions: 30 µM
[7] = molecular target: T4, Tyrosyl-tRNA synthetase, putative (Trypanosoma cruzi (strain CL Brener)) (UniProt Q4DSP6); assay: Trypanosoma cruzi tyrosyl tRNA synthetase (TcYRS) _High Tyrosine SOP; format: functional; conditions: 30 µM; also: in the data most compounds retested in dose-response had high values
T4 sequence (whole entry): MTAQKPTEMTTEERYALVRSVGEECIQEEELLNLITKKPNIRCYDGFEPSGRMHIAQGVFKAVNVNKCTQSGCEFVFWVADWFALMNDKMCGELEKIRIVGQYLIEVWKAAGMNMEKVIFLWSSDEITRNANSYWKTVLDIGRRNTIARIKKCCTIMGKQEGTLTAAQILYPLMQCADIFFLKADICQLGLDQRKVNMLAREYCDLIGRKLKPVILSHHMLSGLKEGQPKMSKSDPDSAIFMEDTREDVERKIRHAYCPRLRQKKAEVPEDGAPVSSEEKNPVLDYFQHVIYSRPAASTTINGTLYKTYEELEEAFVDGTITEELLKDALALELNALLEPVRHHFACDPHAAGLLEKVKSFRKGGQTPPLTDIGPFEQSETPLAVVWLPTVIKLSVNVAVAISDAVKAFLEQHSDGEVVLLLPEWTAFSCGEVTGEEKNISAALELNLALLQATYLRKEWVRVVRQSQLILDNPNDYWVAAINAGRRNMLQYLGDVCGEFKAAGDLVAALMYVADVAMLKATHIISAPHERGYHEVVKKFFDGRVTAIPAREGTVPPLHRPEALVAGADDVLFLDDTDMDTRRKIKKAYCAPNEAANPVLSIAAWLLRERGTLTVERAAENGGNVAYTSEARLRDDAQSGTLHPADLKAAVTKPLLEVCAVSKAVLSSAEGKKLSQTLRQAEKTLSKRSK

[8] = molecular target: T4, Tyrosyl-tRNA synthetase, putative (Trypanosoma cruzi (strain CL Brener)); assay: Trypanosoma cruzi tyrosyl tRNA synthetase (TcYRS) SOP; format: functional; conditions: 30 µM
[9] = molecular target: Chromo domain-containing protein 1 (Saccharomyces cerevisiae (strain ATCC 204508 / S288c) (Baker's yeast)) (UniProt P32657); assay: ScCHD-1 Enzyme Inhibition Assay; format: functional; conditions: 30 µM; also: in the data most compounds retested in dose-response had high values
Chain of Chromo domain-containing protein 1 (Saccharomyces cerevisiae (strain ATCC 204508 / S288c) (Baker's yeast)) (P32657 whole entry, the tested form may be a part): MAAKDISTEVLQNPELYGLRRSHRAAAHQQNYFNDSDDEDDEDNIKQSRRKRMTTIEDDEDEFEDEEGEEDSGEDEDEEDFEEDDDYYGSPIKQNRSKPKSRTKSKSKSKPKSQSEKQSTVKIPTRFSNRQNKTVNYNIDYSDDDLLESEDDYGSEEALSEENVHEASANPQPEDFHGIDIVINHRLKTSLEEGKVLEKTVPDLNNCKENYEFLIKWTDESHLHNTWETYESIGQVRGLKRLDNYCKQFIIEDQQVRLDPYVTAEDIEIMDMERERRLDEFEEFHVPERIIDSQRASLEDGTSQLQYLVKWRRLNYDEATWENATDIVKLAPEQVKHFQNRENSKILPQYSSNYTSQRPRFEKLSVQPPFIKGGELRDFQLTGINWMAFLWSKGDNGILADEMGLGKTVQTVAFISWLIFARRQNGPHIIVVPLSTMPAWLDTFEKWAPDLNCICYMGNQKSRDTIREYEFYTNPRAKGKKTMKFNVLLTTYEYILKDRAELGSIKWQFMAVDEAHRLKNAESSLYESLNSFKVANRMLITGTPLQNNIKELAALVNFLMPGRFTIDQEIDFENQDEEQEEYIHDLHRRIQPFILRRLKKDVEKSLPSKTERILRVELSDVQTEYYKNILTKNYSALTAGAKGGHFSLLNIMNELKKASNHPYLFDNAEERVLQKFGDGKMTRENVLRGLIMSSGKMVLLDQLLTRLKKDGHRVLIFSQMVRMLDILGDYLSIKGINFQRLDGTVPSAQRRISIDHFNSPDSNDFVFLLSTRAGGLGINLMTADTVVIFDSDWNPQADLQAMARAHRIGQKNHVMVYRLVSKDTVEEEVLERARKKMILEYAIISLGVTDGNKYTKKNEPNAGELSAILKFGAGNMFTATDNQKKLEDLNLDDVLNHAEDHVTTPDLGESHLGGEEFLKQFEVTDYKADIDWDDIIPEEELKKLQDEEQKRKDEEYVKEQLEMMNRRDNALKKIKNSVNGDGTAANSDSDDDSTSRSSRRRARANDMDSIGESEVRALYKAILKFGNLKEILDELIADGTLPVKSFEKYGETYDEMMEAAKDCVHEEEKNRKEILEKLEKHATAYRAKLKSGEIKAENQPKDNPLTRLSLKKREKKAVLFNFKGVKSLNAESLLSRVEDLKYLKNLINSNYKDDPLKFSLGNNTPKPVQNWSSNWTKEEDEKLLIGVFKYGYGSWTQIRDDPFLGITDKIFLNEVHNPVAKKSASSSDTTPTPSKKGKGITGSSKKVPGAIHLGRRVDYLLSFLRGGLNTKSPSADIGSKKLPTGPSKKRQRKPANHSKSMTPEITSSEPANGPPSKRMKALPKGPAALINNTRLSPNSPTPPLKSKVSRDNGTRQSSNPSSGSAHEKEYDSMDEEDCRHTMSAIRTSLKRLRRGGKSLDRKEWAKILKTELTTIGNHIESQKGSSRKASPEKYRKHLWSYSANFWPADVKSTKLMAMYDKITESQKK

Chain of Protein translocase subunit SecA (Escherichia coli (strain K12)) (P10408 whole entry): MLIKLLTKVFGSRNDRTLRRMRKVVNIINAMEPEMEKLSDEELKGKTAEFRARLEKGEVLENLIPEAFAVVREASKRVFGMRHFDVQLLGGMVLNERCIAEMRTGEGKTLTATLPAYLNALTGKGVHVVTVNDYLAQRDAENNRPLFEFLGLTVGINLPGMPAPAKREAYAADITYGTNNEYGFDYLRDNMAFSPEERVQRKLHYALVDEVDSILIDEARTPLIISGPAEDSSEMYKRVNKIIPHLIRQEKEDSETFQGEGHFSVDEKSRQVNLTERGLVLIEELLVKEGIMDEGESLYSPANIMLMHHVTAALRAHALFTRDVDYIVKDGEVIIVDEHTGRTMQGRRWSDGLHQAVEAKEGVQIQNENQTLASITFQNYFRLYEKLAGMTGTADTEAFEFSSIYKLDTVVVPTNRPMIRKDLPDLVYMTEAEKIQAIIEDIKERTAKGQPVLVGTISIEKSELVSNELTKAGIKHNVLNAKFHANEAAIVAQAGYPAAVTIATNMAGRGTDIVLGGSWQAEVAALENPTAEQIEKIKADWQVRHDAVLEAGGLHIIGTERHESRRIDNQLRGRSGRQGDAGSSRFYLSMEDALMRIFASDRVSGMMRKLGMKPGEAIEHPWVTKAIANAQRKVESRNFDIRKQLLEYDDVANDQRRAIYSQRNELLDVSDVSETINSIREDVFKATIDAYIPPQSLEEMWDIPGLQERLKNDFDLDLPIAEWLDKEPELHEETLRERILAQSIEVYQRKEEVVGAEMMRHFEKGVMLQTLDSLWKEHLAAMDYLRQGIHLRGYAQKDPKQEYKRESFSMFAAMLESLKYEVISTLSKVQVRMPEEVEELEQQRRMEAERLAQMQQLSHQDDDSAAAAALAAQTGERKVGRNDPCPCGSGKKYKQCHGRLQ
Chain of Sialic acid-binding Ig-like lectin 9 (Homo sapiens) (Q9Y336 whole entry): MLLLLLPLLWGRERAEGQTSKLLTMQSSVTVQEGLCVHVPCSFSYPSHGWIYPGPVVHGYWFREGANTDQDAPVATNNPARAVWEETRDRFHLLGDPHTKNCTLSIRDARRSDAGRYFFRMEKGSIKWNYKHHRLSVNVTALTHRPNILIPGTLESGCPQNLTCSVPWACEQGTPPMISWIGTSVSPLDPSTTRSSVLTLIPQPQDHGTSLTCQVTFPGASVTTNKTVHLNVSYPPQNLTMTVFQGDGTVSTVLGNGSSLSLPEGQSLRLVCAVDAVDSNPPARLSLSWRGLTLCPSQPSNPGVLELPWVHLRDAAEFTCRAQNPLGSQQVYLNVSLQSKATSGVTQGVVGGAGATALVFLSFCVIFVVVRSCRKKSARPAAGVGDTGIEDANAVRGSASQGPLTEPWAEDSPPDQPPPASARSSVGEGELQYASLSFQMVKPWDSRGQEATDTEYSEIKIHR

| Structure (SMILES) | Percent Effect [1] | Percent Effect [2] | Percent Effect [3] | Percent Effect [4] | Percent Effect (Trypanosoma cruzi) | Percent Effect [5] | Percent Effect [6] | Percent Effect (Homo sapiens) | Percent Effect [7] | Percent Effect [8] | Percent Effect [9] |
| --- | --- | --- | --- | --- | --- | --- | --- | --- | --- | --- | --- |
| CN(CCNC(=O)N1CCN(Cc2ccon2)CC1)c1ccccc1 | -4.87% | 5.33% | -2.4% | 0.269% | -5.75% | 2.6% | 12.2% | -1.26% | 3.83% | 3.7% | -4.99% |
| COc1cccc(CCC(=O)N2CCCC(n3cc(C)cn3)C2)c1 (configuration not stated) | 0.219% | -3.8% | 11.1% | -1.76% | -0.923% | 9.25% | 1.03% | -7.62% | -5.21% | 0% | -20% |
| CCN1CCN(CC(O)c2ccc(OC(F)(F)F)cc2)CC1 (configuration not stated) | -9.59% | 16.2% | -17.6% | 27.4% | 9.34% | -19.6% | 9.73% | 0.571% | 6.4% | 18.5% | -20.3% |
| CC(=O)N1CCCN(C(=O)NCc2ccccn2)CC1 | -4.25% | 0% | 2.97% | 0.332% | -5.88% | 3.6% | 3.81% | 2.28% | 1.48% | -6.17% | 9.43% |
| Cn1cc(CNCCn2cccn2)c(-c2cccnc2)n1 | -3.75% | 0% | -3.89% | -4.32% | -1.66% | 0.744% | 13.8% | -1.72% | -1.07% | 1.24% | 2.43% |
| CCCC(C)C(=O)NCc1cn2cc(Br)ccc2n1 (configuration not stated) | -3.66% | -44.7% | 5.33% | 4.19% | -0.876% | -2.37% | 9.68% | 4.86% | 9.57% | 15.6% | -2.1% |
| CCN(CC1CCCO1)C(=O)Nc1cc(C(=O)OC)ccc1F (configuration not stated) | -2.67% | 7.59% | 1.58% | 13.4% | -1.98% | 1.9% | 2.21% | 0.11% | 3.45% | 8.86% | -8.28% |
| CC(C)c1nc2n(n1)CC(NCc1ncc(-c3ccccc3)o1)CC2 (configuration not stated) | -0.807% | 2.6% | -3.44% | 5.78% | 4.8% | 4.84% | 4.12% | 8.03% | 2.86% | 2.35% | -14.2% |
| Cc1cc(C(=O)N2CCCCC2C)ccc1NCCCO (configuration not stated) | -2.03% | -2.6% | 3.91% | 5.61% | -3% | 0.712% | 4.73% | -4.27% | 3.88% | 7.32% | -0.238% |
| COC(=O)CN(C)C1CCc2ccccc21 (configuration not stated) | -0.581% | 15.8% | 1.01% | 8.14% | 1.5% | 5.36% | 18.4% | -4.6% | 7.35% | 9.76% | -8.13% |
| CC(O)CN1CCN(C(=O)c2ccc(N(C)C)nn2)CC1 (configuration not stated) | -4.58% | 10.4% | -1.75% | 11.7% | 3.93% | 4.27% | 1.18% | 17.9% | 3.88% | 12.2% | -9.31% |
| COc1nc(C)cc(C)c1CNC(=O)N(C)Cc1cnn(C)c1 | -2.85% | 10.8% | -7.89% | 7.05% | 2.32% | -2.4% | 6.28% | 4.87% | 3.96% | 15.8% | -6.86% |
| CCN1CC(C(=O)NCc2ccnc(-n3ccnc3C)c2)CC1=O (configuration not stated) | -2.69% | 0% | -12.9% | -7.63% | 0% | -3.18% | 3.02% | 20.3% | -1.07% | -2.5% | -4.95% |
| COc1ccc(CNC2CCCN(Cc3noc(C)n3)C2)cc1F (configuration not stated) | -10.4% | 10.4% | 0.711% | 4.31% | -5.06% | -3.2% | -1.01% | 32.5% | 0.971% | -2.44% | -5.61% |
| Cc1ccoc1C(=O)NC1CCN(Cc2cccc3c2OCCO3)CC1 | -5.22% | 16.5% | -78.8% | 6.72% | 3.38% | -5.38% | 13.9% | 8.82% | 13.5% | 25.3% | -24.5% |
| CC1CN(C)c2ccccc2CN1C(=O)CSc1ccncc1 (configuration not stated) | -1.53% | 11% | 2.54% | 1.63% | 0.783% | 2.73% | 2.48% | 17.3% | 6.45% | 7.5% | -6.19% |
| CCCN(CCO)C(=O)C1CCC(=O)N(CCc2ccc(Cl)cc2)C1 (configuration not stated) | 0.568% | 6.94% | 1.97% | -2.89% | 2.23% | 3.53% | 8.77% | -9.44% | 4.21% | 7.69% | -5.01% |
| COc1cccc(S(=O)(=O)N2CCn3cnc(COCC4CC4)c3C2)c1 | -2.27% | 2.67% | 2.22% | 0.793% | 0.386% | -33.1% | 3.93% | 7.62% | 3.12% | 5% | -4.77% |
| CCn1c(NCc2ccco2)nc2c(C)nn(C)c2c1=O | -2.68% | 20% | 4.54% | -6.91% | 3.93% | 92.8% | 22.6% | 7.87% | 9.52% | 17.9% | -14% |
| Cc1cc(C)n(CC2CCCN2CC(=O)N(C)Cc2cnn(C)c2)n1 (configuration not stated) | -5.54% | 8.11% | -10.7% | 3.9% | 1.04% | -4.01% | 13% | 9.55% | 6.4% | 13.6% | -11.6% |
| Cc1cc(CN(C)C(=O)NCc2cccc(N3CCCC3=O)c2)no1 | -4.74% | 7.59% | -1.15% | 7.78% | 6.14% | -4.94% | -4.5% | -10.2% | 1.48% | 1.27% | -1.62% |
| COc1c(C2CCCN2CC(=O)Nc2cc(C)no2)c(C)nn1C (configuration not stated) | -5.41% | 13.5% | -3.77% | 4.82% | -4.74% | -2.03% | 6.82% | 0.794% | 5.94% | 11% | 3.98% |
